Publication PMC5540273 (PLoS ONE, 2017)

Columns and labels:
Details in all cases: concentration: 1 μM, replicates: in singlicate; n = 1
ERK1 = test system: T1, ERK1
T1 construct: gene MAPK3

ERK2 = test system: T2, ERK2
T2 construct: gene MAPK1

ERK3 = test system: T3, ERK3
T3 construct: gene MAPK6

ERK4 = test system: T4, ERK4
T4 construct: gene MAPK4

ERK5 = test system: T5, ERK5
T5 construct: gene MAPK7

ERK8 = test system: T6, ERK8
T6 construct: gene MAPK15

ERN1 = test system: ERN1
FAK = test system: T7, FAK
T7 construct: gene PTK2

FER = test system: FER
FES = test system: FES
FGFR1 = test system: FGFR1
FGFR2 = test system: FGFR2
FGFR3 = test system: FGFR3
FGFR4 = test system: FGFR4
FGR = test system: FGR
FLT1 = test system: FLT1
FLT3-autoinhibited = test system: FLT3-autoinhibited
FLT3 = test system: FLT3
FLT4 = test system: FLT4
FRK = test system: FRK
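Note: KINOMEscan kinase panel screen.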

Compound | %Inh (ERK1) | %Inh (ERK2) | %Inh (ERK3) | %Inh (ERK4) | %Inh (ERK5) | %Inh (ERK8) | %Inh (ERN1) | %Inh (FAK) | %Inh (FER) | %Inh (FES) | %Inh (FGFR1) | %Inh (FGFR2) | %Inh (FGFR3) | %Inh (FGFR4) | %Inh (FGR) | %Inh (FLT1) | %Inh (FLT3-autoinhibited) | %Inh (FLT3) | %Inh (FLT4) | %Inh (FRK)
Cn1cc(-c2ccc3c(c2)CCN3C(=O)Cc2cc(F)cc(F)c2F)c2c(N)ncnc21 [GSK2634140] | 9% | 9% | 0% | 0% | 0% | 0% | 11% | 5% | 39% | 0% | 0% | 0% | 0% | 0% | 48% | 59% | 0% | 31% | 14% | 10%
Cc1ccc(NC(=O)c2cccc(N3CCCCC3)c2)cc1-c1ccc(C(=O)NCC2CC2)cc1 [GSK1917008] | 2% | 0% | 100% | 23% | 0% | 51% | 17% | 15% | 16% | 21% | 21% | 20% | 21% | 18% | 24% | 34% | 20% | 0% | 13% | 49%
c1ccc(Oc2ccc(Nc3ccnc4cc(-c5ccc(CN6CCCCC6)o5)ccc34)cc2)nc1 [GW567143] | 13% | 0% | 0% | 0% | 0% | 0% | 26% | 0% | 4% | 0% | 9% | 0% | 1% | 1% | 65% | 20% | 67% | 98.4% | 23% | 33%
Nc1cccc(-c2ccc3c(N)n[nH]c3c2)c1 [GSK2193613] | 0% | 0% | 11% | 14% | 0% | 15% | 4% | 16% | 11% | 16% | 74% | 0% | 0% | 0% | 23% | 14% | 0% | 14% | 0% | 0%
CN(C)CCNS(=O)(=O)c1ccc(-c2ccnc3[nH]ccc23)cc1 [GSK977620] | 2% | 1% | 3% | 10% | 0% | 0% | 8% | 0% | 41% | 0% | 33% | 9% | 5% | 0% | 4% | 38% | 11% | 65% | 15% | 6%
Cc1nn2c(=O)cc(N3CCO[C@H](C)C3)nc2n1Cc1cccc(Cl)c1Cl [GSK2373693] | 0% | 0% | 0% | 19% | 0% | 26% | 0% | 0% | 8% | 0% | 6% | 12% | 12% | 63% | 6% | 33% | 13% | 0% | 18% | 5%
Cc1cc(-c2ccnc(Nc3cccc(C#N)c3)n2)cc(C)c1O [GSK1440913] | 0% | 0% | 75% | 1% | 0% | 99.1% | 0% | 0% | 7% | 28% | 0% | 54% | 27% | 14% | 37% | 27% | 12% | 48% | 15% | 60%
Cc1ccc(O)cc1Nc1ccnc2cc(-c3ccc(CN4CCCCC4)o3)ccc12 [GW557777] | 0% | 0% | 0% | 8% | 20% | 0% | 23% | 0% | 11% | 7% | 25% | 21% | 0% | 2% | 100% | 89% | 8% | 43% | 68% | 99.9%
COc1cccc(-c2nc(-c3ccccc3)[nH]c2-c2ccncc2)c1 [SB-610250] | 0% | 0% | 4% | 21% | 14% | 0% | 20% | 0% | 0% | 0% | 0% | 0% | 0% | 5% | 14% | 32% | 5% | 0% | 7% | 28%
Cl.Cl.NCC(NC(=O)c1cc(-c2cccnc2)c(-c2ccnc3[nH]ccc23)s1)c1ccccc1 (stereo not shown) [GSK1323434] | 0% | 8% | 3% | 33% | 0% | 16% | 6% | 0% | 50% | 44% | 8% | 0% | 39% | 6% | 42% | 17% | 0% | 5% | 0% | 15%
CN1CCN(Cc2ccc(NC(=O)Nc3ccc(N(C)c4ccnc(Nc5ccc(CS(C)(=O)=O)cc5)n4)cc3)cc2)CC1.Cl [GW827654] | 0% | 0% | 0% | 0% | 0% | 78% | 58% | 46% | 45% | 21% | 5% | 23% | 9% | 0% | 49% | 99.8% | 95.2% | 99.8% | 100% | 84%
CCn1c(-c2nonc2N)nc2c(-c3ccccc3)ncc(OCCCN)c21.O=C(O)C(F)(F)F.O=C(O)C(F)(F)F [GSK260205] | 0% | 0% | 0% | 0% | 0% | 0% | 11% | 0% | 10% | 0% | 30% | 0% | 0% | 0% | 38% | 37% | 0% | 12% | 43% | 5%
Nc1ncnc2scc(-c3ccc(NC(=O)Cc4cc(F)ccc4F)cc3)c12.O=C(O)C(F)(F)F [SB-731254-M] | 0% | 0% | 0% | 11% | 28% | 0% | 34% | 4% | 4% | 0% | 28% | 100% | 0% | 9% | 23% | 90.7% | 89% | 94.1% | 61% | 0%
CN(c1ccc2c(c1)nc(NCc1ccccc1)n2C)c1ccnc(Nc2ccc(CS(C)(=O)=O)cc2)n1.Cl [GW811603] | 0% | 3% | 0% | 0% | 1% | 6% | 1% | 23% | 4% | 0% | 100% | 27% | 0% | 0% | 33% | 96.9% | 58% | 98.8% | 99.9% | 86%
COC(=O)Nc1nc2cc(Oc3ccc(NC(=O)Nc4cccc(SC)c4)cc3)ccc2[nH]1.Cl [GW697999] | 0% | 0% | 0% | 8% | 0% | 55% | 0% | 0% | 13% | 0% | 11% | 5% | 0% | 0% | 47% | 98.9% | 22% | 99.3% | 86% | 48%
CN(c1ccc(F)c(NC(=O)c2cccc(OC(C)(C)C#N)c2Cl)c1)c1ccc2nc(NC(=O)C3CC3)sc2n1 | 1% | 1% | 0% | 0% | 4% | 0% | 0% | 1% | 0% | 0% | 48% | 72% | 8% | 26% | 84% | 95.8% | 0% | 96.7% | 99.8% | 71%
Cc1ccc(O)cc1Nc1ccnc2ccc(C(C)(C)C)cc12 [GW856805] | 2% | 0% | 9% | 6% | 9% | 13% | 27% | 34% | 21% | 12% | 14% | 28% | 0% | 0% | 94.9% | 26% | 0% | 11% | 35% | 98.9%
